Data published in the supplement of paper PMC5662767.
Counter-ions that a name gives are not always drawn.

System: Drosophila S2 cl14 SmoIP sensor cells
Assay: normalized SmoIP GFP fluorescence (untreated unstimulated = 0%, untreated Hh-stimulated = 100%); higher = more Smo activation sensor fluorescence
Details: compound concentration: 2 uM, 24 h
[1] = stimulation: Hh conditioned medium (+Hh)
[2] = stimulation: mock conditioned medium (-Hh)
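Note: flow cytometry read-out as median GFP intensity of gated cells, compounds added 30 min before Hh-conditioned or mock medium, mock-treated cells serving as unstimulated baseline.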

| Structure (SMILES) | normalized SmoIP GFP fluorescence [1] | normalized SmoIP GFP fluorescence [2] |
| --- | --- | --- |
| Cc1cc(OCCCS(C)(=O)=O)cc(C)c1-c1cccc(COc2ccc3c(c2)OC[C@H]3CC(=O)O)c1 | 120% | -6.79% |
| COc1ccnc2[nH]cc(C(=O)C(=O)N3CCN(C(=O)c4ccccc4)C[C@H]3C)c12 | 142% | 15.4% |
| O=C(C=Cc1ccccc1)NC(NC(=S)Nc1ccc(Cl)cc1)C(Cl)(Cl)Cl (configuration not stated) | 88.1% | -1.13% |
| CC(C)n1c(/C=C/[C@@H](O)C[C@@H](O)CC(=O)O)c(-c2ccc(F)cc2)c2ccccc21 [Fluvastatin-Sodium(Lescol] | 78.2% | -7.6% |
| COc1cccc(Nc2c(C(N)=O)cnc3c(C)cc(S(=O)(=O)c4cccc(C(=O)N(C)C)c4)cc23)c1 | 111% | -16.1% |
| O=C(Nc1ccc(-c2ccnc(Nc3ccc(N4CCOCC4)cc3)n2)cc1)C1CCCN1 (configuration not stated) | 121% | 2.12% |
| Nc1ncnc2c1c(-c1cnc3[nH]ccc3c1)nn2C1CCCC1 | 50.6% | -17.9% |
| COc1cc(OC)c2c(=O)[nH]c(-c3cc(C)c(OCCO)c(C)c3)nc2c1 | 112% | -3.16% |
| CCCS(=O)(=O)Nc1ccc(F)c(C(=O)c2c[nH]c3ncc(Cl)cc23)c1F | 108% | -0.0496% |
| CN(C)C(=O)C(CCN1CCC(O)(c2ccc(Cl)cc2)CC1)(c1ccccc1)c1ccccc1 [Loperamide-hydrochloride] | 106% | 7.46% |
| CCOc1cc(N)c(Cl)cc1C(=O)NCC1CN(Cc2ccc(F)cc2)CCO1 (configuration not stated) [Mosapride-citrate] | 103% | -4.68% |
| CC(C)N(C[C@H]1O[C@@H](n2cnc3c(N)ncnc32)[C@H](O)[C@@H]1O)[C@H]1C[C@@H](CCc2nc3cc(C(C)(C)C)ccc3[nH]2)C1 | 124% | -2.59% |
| CN1CCc2c(c3ccccc3n2Cc2ccc(C(=O)NO)cc2)C1 [tubastatin-a] | 108% | -3.05% |
| Nc1cccc2c1CN(C1CCC(=O)NC1=O)C2=O (configuration not stated) [Lenalidomide] | 115% | 28.7% |
| O=S(=O)(c1ccccc1)N(CC(F)(F)F)c1ccc(C(O)(C(F)(F)F)C(F)(F)F)cc1 | 104% | -1.85% |
| O=C(Nc1ccccc1-c1cn2c(CN3CCNCC3)csc2n1)c1cnc2ccccc2n1 | 107% | 1.57% |
| Cc1c(Cn2c(C)nc3c(C(=O)O)cc(N4CCOCC4)cc32)cccc1C(F)(F)F | 108% | 0.966% |
| NC(=O)c1cccc(-c2cccc(OC(=O)NC3CCCCC3)c2)c1 | 134% | -7.15% |
| CCOc1ccc(Cc2cc([C@@H]3O[C@H](CO)[C@@H](O)[C@H](O)[C@H]3O)ccc2Cl)cc1 [Dapagliflozin] | 75.9% | 1.57% |
| CC(=O)OCC[N+](C)(C)C [Acetylcholine-chloride] | 104% | -16.8% |
| COC1=C2C[C@@H](C)C[C@H](OC)[C@H](O)[C@@H](C)/C=C(\C)[C@H](OC(N)=O)[C@@H](OC)/C=C\C=C(/C)C(=O)NC(=CC1=O)C2=O [geldanamycin] | 209% | 46.6% |
